{"source": "PubChem BioAssay (NCI)", "key": {"[1]": {"assay": "NCI Yeast Anticancer Drug Screen. Data for the rad52 strain (AID 147);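 also: 0% = growth of vehicle-treated control cultures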", "conditions": "S. cerevisiae rad52 mutant growth inhibition, active compounds read high", "how_it_was_run": "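Vehicle-treated cultures served as the reference for growth inhibition of compound-exposed yeast bearing a DNA repair mutation.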"}, "[2]": {"assay": "NCI Yeast Anticancer Drug Screen. Data for the wt1 strain (AID 149);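 also: 0% = growth of vehicle-treated wt1 cultures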", "conditions": "S. cerevisiae wt1 strain (SPY 50644) growth inhibition, active compounds read high", "how_it_was_run": "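Readout: yeast growth inhibition, normalised to vehicle controls, in the wt1 strain exposed to test compounds.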"}, "[3]": {"assay": "NCI Yeast Anticancer Drug Screen. Data for the rad50EPP+ strain (AID 151);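 also: 0% = growth of vehicle-treated control cultures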", "conditions": "S. cerevisiae rad50 mutant strain, active compounds read high", "how_it_was_run": "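In this screen, rad50EPP+ yeast were exposed to compounds. Growth inhibition was scored against vehicle-treated controls.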"}, "[4]": {"assay": "NCI Yeast Anticancer Drug Screen. Data for the rad50 strain (AID 155);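 also: 0% = growth of vehicle-only cultures of the same strain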", "conditions": "S. cerevisiae rad50 strain growth inhibition, active compounds read high", "how_it_was_run": "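Compounds were tested on a yeast strain with an engineered DNA damage repair alteration; the reported value is growth inhibition normalised to vehicle treatment.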"}, "[5]": {"assay": "NCI Yeast Anticancer Drug Screen. Data for the mec2-1 strain (AID 157)", "conditions": "S. cerevisiae mec2-1 strain, active compounds read high", "how_it_was_run": "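Vehicle-treated cultures served as reference for growth inhibition of compound-exposed mec2-1 yeast.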"}, "[6]": {"assay": "NCI Yeast Anticancer Drug Screen. Data for the rad14 strain (AID 159);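 also: 0% = growth of vehicle-treated control cultures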", "conditions": "S. cerevisiae rad14 strain growth inhibition, active compounds read high", "how_it_was_run": "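Compound-treated yeast with a defined DNA-repair lesion; growth inhibition normalised to vehicle-treated cultures.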"}, "[7]": {"assay": "NCI Yeast Anticancer Drug Screen. Data for the sgs1 mgt1 strain (AID 161);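 also: 0% = growth of cultures given vehicle only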", "conditions": "S. cerevisiae sgs1 mgt1 strain, active compounds read high", "how_it_was_run": "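Genetically altered yeast, compound exposure, growth inhibition relative to vehicle.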"}, "[8]": {"assay": "NCI Yeast Anticancer Drug Screen. Data for the CLN2oe strain (AID 163);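 also: 0% = growth of vehicle-only control cultures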", "conditions": "S. cerevisiae CLN2oe strain, active compounds read high", "how_it_was_run": "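Inhibition relative to vehicle-treated yeast is reported. Cells: strain with genetic alteration in cell-cycle control, grown with compound.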"}, "[9]": {"assay": "NCI Yeast Anticancer Drug Screen. Data for the cln2 rad14 strain (AID 165);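 also: 0% = growth equal to vehicle treated cultures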", "conditions": "S. cerevisiae cln2 rad14 strain, active compounds read high", "how_it_was_run": "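Each compound was tested on cln2 rad14 yeast. Inhibition of growth was calculated against vehicle-exposed controls.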"}, "[10]": {"assay": "NCI Yeast Anticancer Drug Screen. Data for the bub3 strain (AID 167)", "conditions": "S. cerevisiae bub3 mutant strain, active compounds read high", "how_it_was_run": "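Growth of a checkpoint-deficient yeast mutant is measured after compound exposure. Values represent inhibition relative to vehicle.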"}, "[11]": {"assay": "NCI Yeast Anticancer Drug Screen. Data for the wt2 strain (AID 169);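 also: 0% = growth of vehicle-treated yeast cultures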", "conditions": "S. cerevisiae wt2 strain growth inhibition, active compounds read high", "how_it_was_run": "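Inhibition of yeast growth was determined after compound treatment, normalised to controls receiving only vehicle.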"}, "[12]": {"assay": "NCI Yeast Anticancer Drug Screen. Data for the mlh1 strain (AID 171);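 also: 0% = growth of vehicle-treated control cultures of the same strain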", "conditions": "S. cerevisiae mlh1 strain growth inhibition, active compounds read high", "how_it_was_run": "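Vehicle-normalised growth inhibition of a repair- or checkpoint-altered yeast strain following compound treatment.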"}, "[13]": {"assay": "NCI Yeast Anticancer Drug Screen. Data for the sgs1 strain (AID 173);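 also: 0% = growth of vehicle-only control cultures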", "conditions": "S. cerevisiae sgs1 mutant, active compounds read high", "how_it_was_run": "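Screen format: yeast with repair or checkpoint alterations, compound exposure, growth read relative to vehicle.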"}, "[14]": {"assay": "NCI Yeast Anticancer Drug Screen. Data for the mlh1 rad18 strain (AID 175)", "conditions": "S. cerevisiae mlh1 rad18 strain growth inhibition, active compounds read high", "how_it_was_run": "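Vehicle-treated cultures served as the reference for growth inhibition in a yeast strain carrying DNA damage repair alterations exposed to each compound.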"}, "[15]": {"assay": "NCI Yeast Anticancer Drug Screen. Data for the rad18 strain (AID 177)", "conditions": "S. cerevisiae rad18 mutant growth inhibition, active compounds read high", "how_it_was_run": "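Test articles were incubated with altered yeast defective in DNA damage repair. Results are given as inhibition of growth versus vehicle.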"}, "[16]": {"conditions": "at 5.0 µM (retest, dose inferred, filed as 0.5)"}, "[17]": {"conditions": "at 50.0 µM (retest, dose inferred, filed as 5.0)"}}, "note": "Compounds without any hit were thinned out: in the full panel of roughly 79,000, 15% have a hit. Unmarked numbers belong to inactive results. The source made the active and inactive calls. Rule as the data show it: active = growth inhibition above about 70%; inactive = the rest."}
{"smiles": "COc1cccc2c1C(=O)c1c(O)c3c(c(O)c1C2=O)C[C@@](O)(/C(C)=N\\O)C[C@@H]3OC1CC(N)C(O)C(C)O1", "note": "(stereo partly drawn)", "values": [{"measurement": "growth inhibition", "setting": "[1]; at 1.2 µM", "value": 8, "unit": "%"}, {"measurement": "growth inhibition", "setting": "[1]; at 3.7 µM", "value": 27, "unit": "%"}, {"measurement": "growth inhibition", "setting": "[1]; at 11.0 µM", "value": 61, "unit": "%"}, {"measurement": "growth inhibition", "setting": "[1]; at 33.0 µM", "value": "84% (active)"}, {"measurement": "growth inhibition", "setting": "[1]; at 100.0 µM", "value": "90% (active)"}, {"measurement": "growth inhibition", "setting": "[2]; at 1.2 µM", "value": 6, "unit": "%"}, {"measurement": "growth inhibition", "setting": "[2]; at 3.7 µM", "value": 1, "unit": "%"}, {"measurement": "growth inhibition", "setting": "[2]; at 11.0 µM", "value": 8, "unit": "%"}, {"measurement": "growth inhibition", "setting": "[2]; at 33.0 µM", "value": 19, "unit": "%"}, {"measurement": "growth inhibition", "setting": "[2]; at 100.0 µM", "value": 29, "unit": "%"}, {"measurement": "growth inhibition", "setting": "[3]; at 1.2 µM", "value": 7, "unit": "%"}, {"measurement": "growth inhibition", "setting": "[3]; at 3.7 µM", "value": 29, "unit": "%"}, {"measurement": "growth inhibition", "setting": "[3]; at 11.0 µM", "value": 63, "unit": "%"}, {"measurement": "growth inhibition", "setting": "[3]; at 33.0 µM", "value": "82% (active)"}, {"measurement": "growth inhibition", "setting": "[3]; at 100.0 µM", "value": "89% (active)"}, {"measurement": "growth inhibition", "setting": "[4]; at 1.2 µM", "value": 13, "unit": "%"}, {"measurement": "growth inhibition", "setting": "[4]; at 3.7 µM", "value": 52, "unit": "%"}, {"measurement": "growth inhibition", "setting": "[4]; [16]", "value": 22, "unit": "%"}, {"measurement": "growth inhibition", "setting": "[4]; at 11.0 µM", "value": "79% (active)"}, {"measurement": "growth inhibition", "setting": "[4]; at 33.0 µM", "value": "89% (active)"}, {"measurement": "growth inhibition", "setting": "[4]; [17]", "value": "93% (active)"}, {"measurement": "growth inhibition", "setting": "[4]; at 50.0 µM", "value": "91.6% (active)"}, {"measurement": "growth inhibition", "setting": "[4]; at 100.0 µM", "value": "93% (active)"}, {"measurement": "growth inhibition", "setting": "[5]; at 1.2 µM", "value": -2, "unit": "%"}, {"measurement": "growth inhibition", "setting": "[5]; at 3.7 µM", "value": 3, "unit": "%"}, {"measurement": "growth inhibition", "setting": "[5]; [16]", "value": 0, "unit": "%"}, {"measurement": "growth inhibition", "setting": "[5]; at 11.0 µM", "value": 14, "unit": "%"}, {"measurement": "growth inhibition", "setting": "[5]; at 33.0 µM", "value": 27, "unit": "%"}, {"measurement": "growth inhibition", "setting": "[5]; [17]", "value": -14, "unit": "%"}, {"measurement": "growth inhibition", "setting": "[5]; at 50.0 µM", "value": 5.75, "unit": "%"}, {"measurement": "growth inhibition", "setting": "[5]; at 100.0 µM", "value": 38, "unit": "%"}, {"measurement": "growth inhibition", "setting": "[6]; at 1.2 µM", "value": 1, "unit": "%"}, {"measurement": "growth inhibition", "setting": "[6]; at 3.7 µM", "value": 3, "unit": "%"}, {"measurement": "growth inhibition", "setting": "[6]; at 11.0 µM", "value": 8, "unit": "%"}, {"measurement": "growth inhibition", "setting": "[6]; at 33.0 µM", "value": 29, "unit": "%"}, {"measurement": "growth inhibition", "setting": "[6]; at 100.0 µM", "value": 63, "unit": "%"}, {"measurement": "growth inhibition", "setting": "[7]; [16]", "value": -5, "unit": "%"}, {"measurement": "growth inhibition", "setting": "[7]; [17]", "value": 26, "unit": "%"}, {"measurement": "growth inhibition", "setting": "[7]; at 50.0 µM", "value": -9.9, "unit": "%"}, {"measurement": "growth inhibition", "setting": "[8]; at 1.2 µM", "value": -1, "unit": "%"}, {"measurement": "growth inhibition", "setting": "[8]; at 3.7 µM", "value": 2, "unit": "%"}, {"measurement": "growth inhibition", "setting": "[8]; at 11.0 µM", "value": 8, "unit": "%"}, {"measurement": "growth inhibition", "setting": "[8]; at 33.0 µM", "value": 13, "unit": "%"}, {"measurement": "growth inhibition", "setting": "[8]; at 100.0 µM", "value": 44, "unit": "%"}, {"measurement": "growth inhibition", "setting": "[9]; [16]", "value": 3, "unit": "%"}, {"measurement": "growth inhibition", "setting": "[9]; [17]", "value": 18, "unit": "%"}, {"measurement": "growth inhibition", "setting": "[9]; at 50.0 µM", "value": 26.2, "unit": "%"}, {"measurement": "growth inhibition", "setting": "[10]; at 1.2 µM", "value": -2, "unit": "%"}, {"measurement": "growth inhibition", "setting": "[10]; at 3.7 µM", "value": 0, "unit": "%"}, {"measurement": "growth inhibition", "setting": "[10]; [16]", "value": 35, "unit": "%"}, {"measurement": "growth inhibition", "setting": "[10]; at 11.0 µM", "value": 5, "unit": "%"}, {"measurement": "growth inhibition", "setting": "[10]; at 33.0 µM", "value": 25, "unit": "%"}, {"measurement": "growth inhibition", "setting": "[10]; [17]", "value": 18, "unit": "%"}, {"measurement": "growth inhibition", "setting": "[10]; at 50.0 µM", "value": -23.6, "unit": "%"}, {"measurement": "growth inhibition", "setting": "[10]; at 100.0 µM", "value": 47, "unit": "%"}, {"measurement": "growth inhibition", "setting": "[11]; at 1.2 µM", "value": 0, "unit": "%"}, {"measurement": "growth inhibition", "setting": "[11]; at 3.7 µM", "value": 1, "unit": "%"}, {"measurement": "growth inhibition", "setting": "[11]; at 11.0 µM", "value": 12, "unit": "%"}, {"measurement": "growth inhibition", "setting": "[11]; at 33.0 µM", "value": 25, "unit": "%"}, {"measurement": "growth inhibition", "setting": "[11]; at 100.0 µM", "value": 37, "unit": "%"}, {"measurement": "growth inhibition", "setting": "[12]; at 1.2 µM", "value": 1, "unit": "%"}, {"measurement": "growth inhibition", "setting": "[12]; at 3.7 µM", "value": -1, "unit": "%"}, {"measurement": "growth inhibition", "setting": "[12]; at 11.0 µM", "value": 11, "unit": "%"}, {"measurement": "growth inhibition", "setting": "[12]; at 33.0 µM", "value": 26, "unit": "%"}, {"measurement": "growth inhibition", "setting": "[12]; at 100.0 µM", "value": 49, "unit": "%"}, {"measurement": "growth inhibition", "setting": "[13]; at 1.2 µM", "value": 0, "unit": "%"}, {"measurement": "growth inhibition", "setting": "[13]; at 3.7 µM", "value": 5, "unit": "%"}, {"measurement": "growth inhibition", "setting": "[13]; at 11.0 µM", "value": 15, "unit": "%"}, {"measurement": "growth inhibition", "setting": "[13]; at 33.0 µM", "value": 29, "unit": "%"}, {"measurement": "growth inhibition", "setting": "[13]; at 100.0 µM", "value": 48, "unit": "%"}, {"measurement": "growth inhibition", "setting": "[14]; [16]", "value": 9, "unit": "%"}, {"measurement": "growth inhibition", "setting": "[14]; [17]", "value": 46, "unit": "%"}, {"measurement": "growth inhibition", "setting": "[14]; at 50.0 µM", "value": 13.8, "unit": "%"}, {"measurement": "growth inhibition", "setting": "[15]; at 1.2 µM", "value": 3, "unit": "%"}, {"measurement": "growth inhibition", "setting": "[15]; at 3.7 µM", "value": 10, "unit": "%"}, {"measurement": "growth inhibition", "setting": "[15]; at 11.0 µM", "value": 20, "unit": "%"}, {"measurement": "growth inhibition", "setting": "[15]; at 33.0 µM", "value": 43, "unit": "%"}, {"measurement": "growth inhibition", "setting": "[15]; at 100.0 µM", "value": "75% (active)"}]}
